Bioassay records from PubChem BioAssay.
Sampled rows, rich in hits. Any-hit rate of the full collection: about 2.4%.
D2 PAM-1: human D2 receptor positive allosteric modulation; P14416; DiscoveRx D2 beta-arrestin cells, luminescence, 90 min; 100% = 57 uM dopamine signal; potentiation, % (no concentration beside the values); actives 0.23% (n = 360,000); AID 624464; in the data active = potentiation above about 50%; inconclusive = mostly about 30% to 49%
Target sequence (P14416 whole entry, looked up): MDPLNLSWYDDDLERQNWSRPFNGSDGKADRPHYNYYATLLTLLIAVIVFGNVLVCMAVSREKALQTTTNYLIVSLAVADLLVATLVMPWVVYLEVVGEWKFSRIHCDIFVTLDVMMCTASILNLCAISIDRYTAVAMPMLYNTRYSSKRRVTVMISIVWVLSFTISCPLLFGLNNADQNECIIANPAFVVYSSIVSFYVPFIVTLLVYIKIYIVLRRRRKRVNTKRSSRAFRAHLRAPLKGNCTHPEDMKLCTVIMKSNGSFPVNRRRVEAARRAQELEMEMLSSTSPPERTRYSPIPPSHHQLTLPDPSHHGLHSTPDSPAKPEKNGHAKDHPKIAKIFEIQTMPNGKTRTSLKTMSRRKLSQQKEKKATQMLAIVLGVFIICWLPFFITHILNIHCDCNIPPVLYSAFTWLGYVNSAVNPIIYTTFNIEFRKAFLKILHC
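D2 cells co-treated with compound plus 50 nM dopamine (EC20) for 90 min at 37 deg C to detect potentiation. Beta-arrestin recruitment was read as enzyme-fragment luminescence after 1 h at ambient temperature. Full response was set by 57 uM dopamine.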
D2 PAM-2: positively modulates the human D2 dopamine receptor allosterically; P14416; HEK293 T-REx D2, calcium flux, EC20 dopamine potentiation; potentiation, % at 10 µM; actives 0.34% (n = 340,000);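 active = potentiation over 3 SD above the plate norm, cut at about 30% in these data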; note: 0% is about no effect
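Tetracycline-induced Hek293 Trex D2 cells, force-coupled to calcium, loaded with no-wash calcium dye. Compound added with 180 s kinetic read for agonism, then EC20 dopamine and a further 180 s read for potentiation.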
D2 antag: D2 dopamine receptor (human) antagonism; P14416; AID 485344; inhibition, % at 10 µM; HEK293 TREx D2 cells, calcium flux, dopamine EC80; actives 2% (n = 340,000); in the data active = inhibition above about 30%; inactive = below that, where a call was filed; note: 0% is about no effect
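Read-out: kinetic calcium fluorescence (1 cycle/s) in inducible HEK293 T-REx D2 cells after an EC80 dopamine addition that followed 180 s compound preincubation. Loss of the dopamine response indicates antagonism.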
D2 ag-1: agonists of human D2 dopamine receptor; activation, % at 2 µM; HEK293 T-REx D2 cells, calcium flux agonist mode; P14416; AID 485358; actives 0.53% (n = 340,000);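 active = activation over 3 SD above normal in the single-dose calcium agonist read, cut at about 30% in these data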; note: 0% is about no effect
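Calcium-flux readout, 1 cycle/sec over 180 s following compound pin transfer, in inducible HEK293 Trex D2 cells (force-coupled); dopamine controls included. Positive calcium responses during this window marked compounds as potential agonists.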
D2 ag-2: activates the human D2 dopamine receptor; AID 624465; P14416; actives 0.084% (n = 360,000); activation, % (concentration not given with the values); DiscoveRx PathHunter D2 beta-arrestin, luminescence, 90 min; 100% = 57 uM dopamine signal; in the data active = activation above about 40%; inconclusive = between about 15% and that limit
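Agonist mode: compounds alone added to overnight-plated D2 PathHunter cells for 90 min at 37 C, with 57 uM final dopamine (EC100) defining full response. Beta-arrestin recruitment detected by chemiluminescent reagent, read after 1 h at ambient temperature.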
D3 ag: activates human D3 dopamine receptor beta-arrestin recruitment | AID 720506 | actives 4% (n = 2,300) | DiscoveRx D3 beta-arrestin cells, luminescence, 90 min | shares compounds with D2 ag-1 | Potency, µM (top dose mostly 76.9 µM), without a hit: at the highest dose activation, usual class: activators;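 note: potency is the fitted concentration of half-maximal effect; 100% = dopamine control response; nearly all actives have a fitted effect of over 70% in size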
D2 ag-3: counter-screen for D3 agonists: human D2 dopamine receptor agonism; shares compounds with D2 ag-1; DiscoveRx PathHunter D2 beta-arrestin, luminescence, 90 min; response scale: percent relative to full dopamine signal; Potency, µM (titrated, usually from 76.9 µM), inactives show at the highest dose activation, actives largely listed as activators; actives 5.9% (n = 2,300); AID 720507; note: potency is the fitted concentration of half-maximal effect; % of control where 0% means no effect; nearly all actives have a fitted effect of over 70% in size
* = called active by the depositor; ? = inconclusive; nt = not tested or not shown. Unless noted, calls come from the whole dose curve; as a rule, active = well fitted activation curve with a large enough effect; inconclusive = small, poorly fitted or top-dose-only effect; inactive = flat fitted curve, though single readings scatter.

SMILES	D2 PAM-1	D2 PAM-2	D2 antag	D2 ag-1	D2 ag-2	D3 ag	D2 ag-3
COc1ccccc1NC(=O)CN1CCN(C(=O)c2ccco2)CC1	-21	nt	nt	nt	7	?	13%
O=C(COC(=O)/C=C/c1cccc(C(F)(F)F)c1)NCc1ccc(F)cc1	-7	6	-8	0	-1	nt	nt
CC1=CC(C)C(/C=N/N=C(N)N)C(C)C1 (stereo not drawn)	-6	-3	19	28	-3	-1%	-4%
Cc1ccc(C(=O)CSc2nc(-c3ccccc3)nc3c2CCCC3)cc1C	nt	-9	nt	2	nt	nt	nt
CCN1CCN(c2ncnc3sc(C)c(-c4ccccc4)c23)CC1	12	nt	-15	18	?	5%	18µM*
CC(=O)N1CCc2cc(S(=O)(=O)NCCCN3CCN(Cc4ccccc4)CC3)ccc21	-14	-22	44*	42*	0	-7%	7%
O=C1Nc2ccccc2N=C(c2ccccc2)C1N(C(=O)c1ccnc2ccccc12)c1ccccc1 (stereo not drawn)	-12	nt	nt	nt	-7	nt	nt
N#Cc1c(/N=C/c2ccc(-c3ccc(C(=O)O)c(Cl)c3)o2)sc2c1CCCC2	15	-12	-4	45*	?	40µM*	?
C=CCOc1ccc(C2C(C(=O)c3ccc(C)o3)=C(O)C(=O)N2Cc2cccnc2)cc1 (stereo not drawn)	-2	6	-6	0	-1	nt	nt
COc1ccc(-c2[nH]ncc2CN2CCN(c3ccccn3)CC2)c(OC)c1	5	-22	57*	69*	10	-19%	9%
CCOc1ccc(CNc2nc3nc(C)c(Cc4ccccc4)c(=O)n3[nH]2)cc1	nt	14	nt	0	nt	nt	nt
c1cnc(N2CCN(Cc3c[nH]c4ccccc34)CC2)nc1	?	-28	83*	86*	?	4%	?
OC(COc1ccc2c(c1)OCO2)CN1CCN(c2ccccc2)CC1 (stereo not drawn)	-14	-32	82*	71*	?	?	?
Cc1cccc(CSCCNC(=O)CN(c2ccccc2)S(=O)(=O)N(C)C)c1	nt	8	nt	0	nt	nt	nt
CSc1ncc(C(=O)NCc2cccc(Br)c2)c(-c2ccccc2)n1	nt	-2	nt	1	nt	nt	nt
COc1ccc(CN2CCN(c3ccccn3)CC2)cc1OCc1ccccc1	10	-21	87*	72*	?	-1%	?
O=[N+]([O-])c1nn(-c2ccc3c(c2)OCCO3)n(O)c1=NCc1ccc(F)cc1Cl	7	2	6	0	2	nt	nt
Cc1c(NS(=O)(=O)c2ccc(C(C)(C)C)cc2)c(=O)n(-c2ccccc2)n1C	nt	-5	nt	0	nt	nt	nt
COc1ccccc1N1CCN(CCCCN2C(=O)C3CCCN3C2=O)CC1 (stereo not drawn)	-24	nt	nt	nt	2	nt	nt
Clc1ccc(CNc2ncnc3onc(-c4ccc(Cl)cc4)c23)cc1	nt	-12	nt	0	nt	nt	nt
Cc1ccc2nc(CN3CCN(S(=O)(=O)c4ccc(F)cc4)CC3)oc2c1	nt	0	nt	-2	nt	nt	nt
CCCCC1=CC2=C(c3ccco3)C(=O)C(C)(OC(=O)c3ccc(OC)cc3)C(=O)C2=CN1Cc1ccccc1 (stereo not drawn)	10	-7	5	0	3	nt	nt
CN(C)c1ccc(/C=N/N(CCO)C2=NS(=O)(=O)c3ccccc32)cc1	-19	0	-7	6	-9	6%	-1%
O=C(CSc1nc(=O)[nH]c2c1CCC2)NCc1ccc(F)cc1	nt	0	nt	0	nt	nt	nt
OC(CNCC1COc2ccccc2O1)COc1ccccc1F (stereo not drawn)	-16	-36	96*	78*	0	17%	10%
SMILES	D2 PAM-1	D2 PAM-2	D2 antag	D2 ag-1	D2 ag-2	D3 ag	D2 ag-3
Cc1ccc(S(=O)(=O)N2CCCC2CNC(=O)C(=O)NC2CC2)cc1 (stereo not drawn)	2	-11	7	34*	1	1%	-2%
Oc1ccc(C2CNCc3sccc32)cc1O (stereo not drawn)	71*	-23	96*	84*	63*	3.5µM*	2.8µM*
CCOC(=O)NC(=O)CSc1nc(-c2ccc(C)c(C)c2)cn1-c1ccccc1	15	9	8	-1	-1	8%	6%
COc1ccc(N(CC(=O)NC2CCCCC2)C(=O)CCCC(=O)Nc2ccccn2)cc1	0	0	10	0	-2	nt	nt
COc1ccc(NS(=O)(=O)c2cccc(C(=O)N3CCC3)c2)cc1	-7	-5	-33	16	-4	4%	-5%
CCc1noc(C)c1C(=O)NNC(=O)c1cc(OC)cc(OC)c1	-1	-8	-21	2	0	-3%	-4%
CCOc1ccc(/C(C)=N/NC(=O)c2nnn(-c3nonc3N)c2-c2cccs2)cc1	-1	6	2	10	-3	-5%	2%
CCCOC1(C(F)(F)F)NC(=O)N(c2cccc(Cl)c2)C1=O (stereo not drawn)	nt	4	nt	3	nt	nt	nt
COc1ccc(NC(=O)c2cccc(N3C(=O)C4C5C=CC(C5)C4C3=O)c2)cc1Cl (stereo not drawn)	-5	4	13	1	-4	nt	nt
COc1ccc(CCNC(=O)c2ccc(Cn3c(=O)c4ccccc4n(Cc4cccc(F)c4)c3=O)cc2)cc1OC	nt	16	nt	1	nt	nt	nt
CCN1CCN(c2ncnc3scc(-c4ccc(C)cc4)c23)CC1	?	-27	68*	70*	110*	8%	2.8µM*
COc1ccccc1NC(=S)NNC(=O)c1nn(C)c(C)c1Br	-13	-6	-4	2	-6	nt	nt
CC(C)Nc1ccc(-c2nc(-c3ccncc3)no2)cc1[N+](=O)[O-]	nt	1	nt	nt	nt	nt	nt
Nc1nc(CN2CCN(c3ccccc3F)CC2)nc(Nc2ccccc2)n1	-3	-24	47*	60*	6	9%	16%
Cc1ccc2c(c1)[C@H]1[C@H](CO2)[C@H](c2ccccc2)[C@]2(C)C(=O)N(Cc3ccc(Cl)cc3)CC(=O)N12	-7	10	-2	0	-2	-9%	-4%
CCCn1c(COc2ccccc2)nc2ccccc21	3	nt	nt	nt	?	?	18%
COc1ccc2nc(SCc3cccnc3)c(C#N)cc2c1	6	-1	2	0	-2	nt	nt
CCCS(=O)(=O)NC(=O)C1(C)CCCN(C(=O)COc2ccc(Cl)cc2Cl)C1 (stereo not drawn)	-22	nt	nt	nt	-7	nt	nt
CCc1ccc2c(CC(=O)NNC(=O)c3ccncc3)coc2c1	2	-5	-4	0	5	-2%	-5%
CC1CCN(CCCCOc2ccc(Br)cc2)CC1	-27	-19	20	1	-5	nt	nt
